The text below walks through data of PubChem BioAssay.

In experiment [1] the test system is XIP peptide (Xip251-270) binding. In words: small-molecule binders of XIP peptide, primary screen, biochemical, small-molecule microarray, fluorescence 635/667 nm, 0.1 µg/mL protein (AID 1182). Particulars: fluorescent protein binding, 635 nm, higher = more signal, called active from +8 up or from −8 down.
Experiment [2] concerns XIP peptide (Xip251-270). In words: small-molecule binders of XIP peptide, primary screen, biochemical, small-molecule microarray, fluorescence 635/667 nm, 0.5 µg/mL protein (AID 1183). Particulars: small-molecule microarray binding, fluorescence 635 nm; higher = more signal.
Experiment [3] is described as follows: Plasmodium falciparum growth inhibition, primary screen, strain 3D7, DAPI fluorescence, 100 nL (AID 1184).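 Further: parasites grown inside human red blood cells in medium with human serum.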 Particulars: P. falciparum 3D7 growth, 3 d, higher = more signal.
Experiment [4] concerns the target Homeobox protein Hox-A13 (Mus musculus) (UniProt Q62424). In words: inhibitors of HoxA13-DNA binding, primary screen, biochemical, fluorescence polarization, labeled oligonucleotide (AID 1185). As to conditions: 15 min, higher = more signal, called active from +8 up or from −8 down. (In fluorescence polarisation assays a small probe gives low polarisation when free and higher when bound to something large.)

A short description of experiment [5]: inhibitors of hydroxyurea-induced Chk1 phosphorylation, primary screen, imaging, HeLa, phospho-Chk1 antibody, percent positive cells (AID 1186). As to conditions: hydroxyurea-induced phospho-Chk1 immunofluorescence imaging, higher = more signal.
Experiment [6] is described as follows: inhibitors of hydroxyurea-induced Chk1 phosphorylation, primary screen, imaging, HeLa, phospho-Chk1 nuclear intensity (AID 1187). As to conditions: hydroxyurea-induced phospho-Chk1 immunofluorescence imaging, higher = more signal.

Calls of active or inactive are those of the source. Unless noted, how the calls were made is not given here.

Sequence of Homeobox protein Hox-A13 (Mus musculus) (Q62424 whole entry, looked up): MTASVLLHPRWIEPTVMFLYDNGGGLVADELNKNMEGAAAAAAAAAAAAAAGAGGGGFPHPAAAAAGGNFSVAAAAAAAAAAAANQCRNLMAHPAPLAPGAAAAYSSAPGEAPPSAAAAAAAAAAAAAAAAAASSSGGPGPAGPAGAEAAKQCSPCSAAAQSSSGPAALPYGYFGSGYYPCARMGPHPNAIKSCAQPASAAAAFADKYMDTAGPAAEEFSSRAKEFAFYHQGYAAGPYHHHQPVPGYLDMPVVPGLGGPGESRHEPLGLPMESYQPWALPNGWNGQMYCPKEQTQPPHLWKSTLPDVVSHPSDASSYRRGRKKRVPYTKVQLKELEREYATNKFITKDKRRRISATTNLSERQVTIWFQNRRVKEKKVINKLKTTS

For the compound `CC(C)(C)OC(=O)CC[C@@]1(C(N)=O)N=C(c2ccc(OCCCO)cc2)O[C@@H]1c1ccccc1`, the composite z-score is 0.222 (inactive) in experiment [1] and 0.355 in experiment [2]. For the same compound, the z-score in experiment [3] was -0.589; in experiment [4], -3.33 (inactive); in experiment [5], 0.335 (inactive); in experiment [6] it was -0.0302 (inactive).

On to `CCOC(=O)C[C@H]1[C@H](OC(=O)Cc2ccc3c(c2)OCO3)[C@@H](NC(=O)c2ccc(-c3ccccc3)cc2)c2cc(OCCCO)ccc2N1C(=O)Cc1ccc(OC)cc1`, for which the composite z-score in experiment [1] was 0.784 (inactive); in experiment [2] it was 0.0066. In addition, the z-score in experiment [3] was -1.72; in experiment [4], -1.61 (inactive); in experiment [5] it was -0.324 (inactive); in experiment [6], -0.116 (inactive).

Turning to `CCOC(=O)C[C@H]1[C@H](OC(=O)Cc2ccc3c(c2)OCO3)[C@@H](NC(=O)c2ccc(-c3ccccc3)cc2)c2cc(OCCCO)ccc2N1C(=O)c1ccc2ccccc2n1`, the values for the composite z-score in experiment [1] and in experiment [2] were -0.458 (inactive) and 0.447, respectively. Further, the z-score in experiment [3] was -2.38; in experiment [4] it was -1.61 (inactive); in experiment [5] it was 0.455 (inactive); in experiment [6] it was 0.46 (inactive).

As for `COc1ccc([Si](C)(C)[C@@H]2[C@@H](CC(=O)N3Cc4ccccc4C[C@H]3CO)O[C@]3(C(=O)N(C)c4c(Br)cc(C)cc43)[C@H]2C)cc1`, the composite z-score is -0.223 (inactive) in experiment [1] and 0.565 in experiment [2]. Further, the z-score in experiment [3] is -2.35; in experiment [4], -4.06 (inactive); in experiment [5], -0.79 (inactive); in experiment [6], -0.12 (inactive).

As for `COc1ccc(CCNC(=O)[C@@H]2c3ccccc3C(=O)N(C3Cc4ccccc4C3)[C@H]2c2ccc(CO)cc2)cc1`, the results for the composite z-score in experiment [1] and in experiment [2] were 1.14 (inactive) and 0.219, respectively. The z-score is -0.268 in experiment [3], -3.47 (inactive) in experiment [4], -0.222 (inactive) in experiment [5] and -0.28 (inactive) in experiment [6].

Regarding `C[C@@H]1ON(c2cccc(C(=O)OC(C)(C)C)c2)[C@H](c2ccc(Br)cc2)[C@H]1C(=O)N1C(=O)OC[C@H]1Cc1ccccc1`, the composite z-score was 0.543 (inactive) in experiment [1] and 0.615 in experiment [2]. In addition, the z-score in experiment [3] was -0.829; in experiment [4], -0.923 (inactive); in experiment [5], 0.0511 (inactive); in experiment [6], 0.176 (inactive).

Turning to `C=CCNC(=O)[C@H]1[C@@H]2C(=O)O[C@@H](c3ccccc3)[C@@H](c3ccccc3)N2[C@@H](c2ccc(OCCO)cc2)[C@]12C(=O)Nc1ccc(C#CC3=CCCCC3)cc12`, the figures for the composite z-score in experiment [1] and in experiment [2] were 0.116 (inactive) and 0.731, respectively. The z-score is -1.19 in experiment [3], 3.25 (inactive) in experiment [4], 0.151 (inactive) in experiment [5] and 0.359 (inactive) in experiment [6].

As to `C#CCN(CC1=CCCCC1)[C@H](c1ccccc1Br)[C@@H](O)Cc1ccccc1`, the composite z-score in experiment [1] was 0.0838 (inactive); in experiment [2], -0.43. For the same compound, the z-score in experiment [3] was 0.47; in experiment [4], -0.843 (inactive); in experiment [5], -0.164 (inactive); in experiment [6], -0.155 (inactive).

For the compound `CC(C)C(=C=CC[C@@H](O)c1ccccc1OCCO)CCO`, the composite z-score in experiment [1] was 0.305 (inactive); in experiment [2], -0.161. Moreover, the z-score in experiment [3] was -0.637; in experiment [4] it was -2.91 (inactive); in experiment [5], -0.306 (inactive); in experiment [6], 0.231 (inactive).

For `C=CCOC(=O)[C@@H]1[C@H]2C(=O)O[C@H](c3ccccc3)[C@H](c3ccccc3)N2[C@H](c2ccc(OCCOC(=O)[C@@H]3C[C@@H]4C(=O)N[C@@H](Cc5ccccc5)C(=O)N4[C@@H]3c3ccc(O)cc3)cc2)[C@@]12C(=O)Nc1ccc(I)cc12`, the figures for the composite z-score in experiment [1] and in experiment [2] were 0.895 (inactive) and 0.736, respectively. Also, the z-score in experiment [3] was -1.95; in experiment [4] it was -0.584 (inactive); in experiment [5], 0.193 (inactive); in experiment [6], 0.453 (inactive).

Regarding `CN(C)CCCC[C@@H]1NC(=O)[C@H]2C[C@@H](C(=O)NCCCCCNC(=O)CS)[C@@H](c3cccc(OCCO)c3)N2C1=O`, the composite z-score is 1.2 (inactive) in experiment [1] and 0.567 in experiment [2]. For the same compound, the z-score in experiment [3] was -0.103; in experiment [4], -3.25 (inactive); in experiment [5], -0.244 (inactive); in experiment [6] it was -0.144 (inactive).

Consider `COCC(=C=CC[C@H](O)c1ccccc1OCCO)C[C@H](O)c1cc(Cl)cc(Cl)c1O`, for which the figures for the composite z-score in experiment [1] and in experiment [2] were 0.549 (inactive) and 0.736, respectively. The z-score in experiment [3] was -0.254; in experiment [4], -3.5 (inactive); in experiment [5], 1.36 (inactive); in experiment [6], 0.764 (inactive).

Consider `C=C(CCCC)C(=O)CC[C@H](OC(C)=O)c1cccc(OCCO)c1`, for which the composite z-score is 0.162 (inactive) in experiment [1] and -0.0976 in experiment [2]. For the same compound, the z-score in experiment [3] was -1.98; in experiment [4], -5.04 (inactive); in experiment [5] it was -0.0717 (inactive); in experiment [6], -0.148 (inactive).

With `COCCOC(=O)N1C(=O)[C@@]2(c3cc(C#CC4=CCCCC4)ccc31)[C@H](c1ccc(O)cc1)N1[C@H](c3ccccc3)[C@H](c3ccccc3)OC(=O)[C@H]1[C@@H]2C(N)=O`, the composite z-score is 0.181 (inactive) in experiment [1] and 0.751 in experiment [2]. Further, the z-score in experiment [3] was -0.0117; in experiment [4], -1.22 (inactive); in experiment [5], 0.0809 (inactive); in experiment [6] it was 0.185 (inactive).

Take `O=C1O[C@@H](c2ccccc2)[C@@H](c2ccccc2)N2[C@@H](c3ccc(OCCO)cc3)[C@]3(C(=O)Nc4ccccc43)[C@@H](C(=O)NC[C@H](O)c3ccccc3)[C@H]12`: the composite z-score was 1.29 (inactive) in experiment [1] and 0.345 in experiment [2]. In addition, the z-score in experiment [3] was 0.0884; in experiment [4] it was -5.41 (inactive); in experiment [5], 0.167 (inactive); in experiment [6] it was 0.696 (inactive).
